According to the supplement of paper PMC11417369:
The full ranking holds about 25,000 sequences; the median of “ln(normalized median fluorescence intensity)” is about 6.7, and the highest 2% start at about 10. The sample as a whole holds a higher share of the highest values than the screen did.

test system: PfHDP1 homeodomain (GST-tagged); assay: gcPBM binding intensity (ln(normalized median fluorescence intensity)); higher = stronger DNA binding
How it was run: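 Binding intensity is the highest Masliner-normalised natural-log median intensity over replicate spots in either probe orientation. To obtain it, GST-tagged P. falciparum DNA-binding domains made in E. coli were incubated for 1 h on an Agilent 4 × 180k array of primer-extended double-stranded 36-bp intergenic genomic probes plus negative controls. Detection used Alexa488 anti-GST antibody with scanning at 488 nm.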

In order of falling “gcPBM binding intensity (ln)” value:
1. ATATGCACTCATTGTGCACACGCATATTACGAAAAG [CACACA_site2637]  11.6
2. ATTGTATGCACGTCTGCACACTTTTTTTTTTTTTTT [CACACA_site2082]  11
3. TCCTTATATTTGCACACACACACAAGAAAATGAAAA [CACACA_site6613]  11
4. ATGTAGAAGTAATGCACACATATGTATTTATATATA [CACACA_site5391]  10.9
5. TTCTTTTTAATGTCGGTGCAACTCCATAAAAACAAA [GTGCAC_site9488]  10.9
6. TTTGTTCTTTTTGAAGTGCACTGAAATATAACAAAA  10.9
7. ATGCACTCATTGTGCACACGCATATTACGAAAAGAA [CACACA_site2638]  10.8
8. TATCCTTATATTTGCACACACACACTAGAAAATGAA [CACACA_site4714]  10.7
9. AAAATATAATATATTGCACACAAAAAGTGAATTATT [CACACA_site8489]  10.6
10. TATCCTTATATTTGCACACACACACCCTAAAATGAA [CACACA_site1029]  10.6
11. AATGTCCTTATTTGCACACACACATATAAGAAATTT [CACACA_site3186]  10.6
12. ATGTAGAAGTAATGCACACATATGTATATATATATA [CACACA_site2494]  10.5
13. GTCCTCATCCACTATGCACACAAAAAAGAAATACAC [CACACA_site9131]  10.5
14. TGTCCTTATTTGCACACACACATATAAGAAATTTAA [CACACA_site7485]  10.5
15. TTTAGTGAGTTTGTTGTGCACTGAAAAAATTACAAT  10.4
16. TAAATGTCCTTATTTGCACACACACCCATAAGAAAT [CACACA_site3185]  10.4
17. TATATATAATATTGCACACAAAATTAAAAGTAAATA [CACACA_site19]  10.3
18. ATATGTAGAAGTAATGCACACATATGTATATATATA [CACACA_site8796]  10.3
19. GAACAAATTAAATAGGTGCATTAACATGTTCTATTT [GTGCAC_site9729]  10.1
20. ATATTTTATGTAAAGGTGCAAAACAACATTAAAAAA  9.97
21. AATGTGTTCATATATGCACACGCATATATATTATTG [CACACA_site9274]  9.95
22. GATATCCTTATATTTGCACACACACCCAATAAAATG [CACACA_site1028]  9.87
23. TCTATTATCCTTTGCACACAAAATAAATGAAAAAAT [CACACA_site3029]  9.75
24. ATTTGTATTGTATATGCACACATAGAACACTTTTTT [CACACA_site9373]  9.69
25. TGTGTTCATATATGCACACGCATATATATTATTGTT [CACACA_site3822]  9.67
26. TGTGTTCATCTATGCACACGCATATATATTATTGTT [CACACA_site5985]  9.64
27. ATTCTATTATCCTTTGCACACAAAATAAATGAAAAA [CACACA_site3030]  9.63
28. TATATATATAATATTGCACACAAAATTAAAAGTAAA [CACACA_site7889]  9.61
29. CCTCATCCACTATGCACACAAAAAAGAAATACACTA [CACACA_site3422]  9.52
30. TATACATATGTATGCACACATACATACACATAGAAT [CACACA_site3480]  9.51
31. AAAATATATTCAACTTGTACATATATATATATATAT [XGTACX_site7629]  9.4
32. TATATATATATATATACACACATATACATATTGTTT [CACACA_site3499]  9.37
33. AATTCGTACCTCATTTGTACATATATATATATATAT [XGTACX_site5513]  9.34
34. AGTACATTATAGAATACACACCTATATATATATATA [CACACA_site4447]  9.29
35. AAAATGAAGAAGTGCACACATATATATATTTATATA [CACACA_site507]  9.11
36. TTTTTTTTTTTTTGCACACACCATATTTATAGAAAT [CACACA_site5772]  9.04
37. ACGCACGAAATAAATACATGCATATTGTAAAAATTA [TGCATGCA_site310]  8.99
38. TTGTATTGTATATGCACACATAGAACACTTTTTTTT [CACACA_site4133]  8.44
39. TTCTTGTTCCTGAAAGTGCATATAACAAAAATAACA [GTGCAC_site9635]  8.06
40. ATATGTAAAATGAAGATACATACATACATACATACA [CACACA_negctrl_site715]  7.53
41. TAATATATATAAACATGTACAAATCAAAAACAAAAG [XGTACX_site4076]  7.52
42. ATAAAGCCATACAATACACACATTTTACATGGGGGT [CACACA_site9072]  7.27
43. TCCTTATATTGGCACACACACACAATAAAATGAAAA [CACACA_site4715]  7.07
44. TTACACAAACAAATTATGGACACATAAGTAAAAGGA [CACACA_negctrl_site1622]  6.97
45. TCTTTCTAAAGATGTAGTACAAAATAAATATAATAT [XGTACX_site6564]  6.87
46. TTCAAGATTTATTATACACACATATTAATATATATA [CACACA_site573]  6.83
47. ATGTGATAGAAGTACACACACATATGTATTTATAAT [CACACA_site5075]  6.7
48. ATATATAGAATGTGTACACACATATGTATTTATATA [CACACA_site810]  6.7
49. TGTTTATCATATTTGTGTCCTCATTTTTTAGTATCA [XGTACX_site947]  6.62
50. AGAAAGAAAATATATACACACAAAAAAAAATATATA [CACACA_site1412]  6.61
51. TTCTTTTTTTTTAAAACAAACAAACAAACAAACAAA [CACACA_negctrl_site832]  6.6
52. TTAATATTCCAGCTTTGTACATATATATATTATAAA [XGTACX_site7954]  6.6
53. GCACATATGAATATAATACACACTTGTATTATTAAT [CACACA_site1841]  6.59
54. AAGTATGTATCACAAAGTACTTAAGCATATATTTAA [XGTACX_site4121]  6.57
55. TTTTGAAGTAACAAATAAATAAATAAATATATAAAA [GTGCAC_negctrl_site517]  6.53
56. TCCAAAATATCCTTCACACACGAACAGTTTCATTTA [CACACA_site5511]  6.49
57. ATTTCTCTATCGTAATGTACAAAAAAAAGGGAAAAG [XGTACX_site1335]  6.48
58. TTAACCTTTTGATATTGTACCCATAATCTAATACAA [XGTACX_site769]  6.47
59. AATAATAAAAAATATACACACATATATAAATAAATA [CACACA_site6164]  6.35
60. AGACTATCATTTTTTTAACACACAAAAAAAATAAAA [CACACA_site9173]  6.35
61. TTTTTGATGAAATATTATTTTCCTGACTTGGATTAA [CACACA_negctrl_site148]  6.27
62. TATTGTATTTCATATTGTACTAAAAAAAAAAAAAAG [XGTACX_site6694]  6.24
63. TTATAATAGTTAATATGTACATATTTAATAAATAAT [XGTACX_site3183]  6.23
64. ATAATACATATAGAAGGTACACTATTATTTTCCTGA [XGTACX_site903]  6.13
